# In PubChem BioAssay AID720690 (Broad Institute, 2013):
# Potency and affinity values are given separately. Unmarked numbers belong to inactive results.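 The calls were made as follows: active = every repeat run showing a signal drop whose fitted half-maximal concentration is at most twice the top tested concentration; inconclusive = repeat runs disagree, or flat partial drop, or poor fit; inactive = the rest.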
# Experiment: general mammalian cell viability loss – activator set, cherry-pick, cytotoxicity control for miR-122 modulator project, dose response (AID 720690);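 also: 0% = neutral control wells and -100% = MG132 cytotoxic control wells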
# Settings: HEK293T viability, CellTiter-Glo luminescence, 48 h; series mostly up to 26 µM; activity change, negative = cytotoxicity: at the top concentration
row,Structure (SMILES),"activity change, negative = cytotoxicity"
1,CN1C(=O)c2cc(NC(=O)c3ccc4c(c3)OCO4)ccc2OC[C@H]2O[C@@H](CC(=O)O)CC[C@@H]21,-17.1%
2,Cc1cc(C(=O)Nc2ccc3c(c2)C(=O)N(C)[C@H]2CC[C@H](CC(=O)N[C@H](C)c4ccccc4)O[C@H]2CO3)no1,-17.2%
3,C/C=C/c1ccc([C@H]2[C@@H](CO)N(Cc3ccccn3)[C@@H]2CNC(=O)CC)cc1,4.6% [at 23.5 µM]
4,C[C@@H]1CN([C@H](C)CO)S(=O)(=O)c2ccc(C3=CCCC3)cc2O[C@@H]1CN(C)C(=O)C1CCOCC1,4.94%
